Screening results as filed in PubChem BioAssay.
KDM5B inhibitor: blocks human KDM5B histone demethylase activity; 220,000 tested, 2.6% active; Potency, µM (doses to about 57.7 µM), most hits filed as inhibitors; Q9UGL1; KDM5B demethylase, FDH-coupled NADH fluorescence (FDH is formaldehyde dehydrogenase); AID 1347165; active = well fitted inhibition curve with a large enough effect; note: 0% is about no effect; nearly all actives have a fitted effect of over 70% in size
Target sequence (Q9UGL1 whole entry, looked up): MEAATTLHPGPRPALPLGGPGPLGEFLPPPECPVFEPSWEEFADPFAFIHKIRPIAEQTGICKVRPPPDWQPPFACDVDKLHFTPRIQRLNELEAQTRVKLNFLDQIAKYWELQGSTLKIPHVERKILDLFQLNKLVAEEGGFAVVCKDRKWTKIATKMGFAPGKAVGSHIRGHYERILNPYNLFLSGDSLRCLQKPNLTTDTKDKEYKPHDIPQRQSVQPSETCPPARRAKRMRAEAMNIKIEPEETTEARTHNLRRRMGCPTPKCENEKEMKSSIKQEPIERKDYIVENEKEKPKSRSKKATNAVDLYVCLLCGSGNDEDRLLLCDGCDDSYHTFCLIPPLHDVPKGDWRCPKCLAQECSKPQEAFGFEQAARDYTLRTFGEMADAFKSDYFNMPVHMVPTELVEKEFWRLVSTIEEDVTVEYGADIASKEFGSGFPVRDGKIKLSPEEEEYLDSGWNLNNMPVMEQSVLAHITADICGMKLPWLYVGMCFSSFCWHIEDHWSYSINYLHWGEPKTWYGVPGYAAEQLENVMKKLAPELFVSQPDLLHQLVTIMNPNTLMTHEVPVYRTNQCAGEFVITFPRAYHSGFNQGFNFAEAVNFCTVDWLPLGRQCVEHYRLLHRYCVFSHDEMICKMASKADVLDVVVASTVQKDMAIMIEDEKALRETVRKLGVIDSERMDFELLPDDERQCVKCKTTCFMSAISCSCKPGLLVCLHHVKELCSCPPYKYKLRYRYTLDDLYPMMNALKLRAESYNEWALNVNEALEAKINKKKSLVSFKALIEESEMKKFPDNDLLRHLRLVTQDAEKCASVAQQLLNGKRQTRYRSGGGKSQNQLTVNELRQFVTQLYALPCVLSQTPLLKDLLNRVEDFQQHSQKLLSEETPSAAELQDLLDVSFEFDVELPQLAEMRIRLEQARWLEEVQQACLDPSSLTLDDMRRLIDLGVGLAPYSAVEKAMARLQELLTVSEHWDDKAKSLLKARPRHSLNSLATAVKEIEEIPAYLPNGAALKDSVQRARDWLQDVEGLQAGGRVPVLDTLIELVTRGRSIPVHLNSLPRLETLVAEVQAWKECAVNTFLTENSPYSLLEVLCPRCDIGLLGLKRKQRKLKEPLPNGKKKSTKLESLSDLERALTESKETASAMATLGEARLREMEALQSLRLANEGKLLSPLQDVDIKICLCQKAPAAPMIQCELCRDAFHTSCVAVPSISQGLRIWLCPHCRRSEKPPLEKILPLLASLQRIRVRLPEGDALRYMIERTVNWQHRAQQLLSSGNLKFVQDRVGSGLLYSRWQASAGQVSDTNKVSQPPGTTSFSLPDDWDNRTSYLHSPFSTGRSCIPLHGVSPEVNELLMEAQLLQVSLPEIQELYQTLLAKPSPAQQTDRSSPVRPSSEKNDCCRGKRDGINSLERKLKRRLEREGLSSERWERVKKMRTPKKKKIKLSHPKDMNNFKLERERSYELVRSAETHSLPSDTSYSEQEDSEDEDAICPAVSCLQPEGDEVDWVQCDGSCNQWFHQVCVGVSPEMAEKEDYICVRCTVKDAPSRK
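Measured: NADH fluorescence change, 30 min, RT. System: KDM5BΔAP 200 nM final, H3K4me3 peptide, α-KG, Fe(II), ascorbate, NAD⁺ plus FDH, pH 7.5 HEPES. Compounds: titrated, 10 min pre-incubation with enzyme.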
Active calls of the source: *; i = inactive. The entries come from a sample that favours hits as a whole. Potency is the fitted concentration of half-maximal effect.

SMILES | KDM5B inhibitor
Cn1nc(C(=O)Nc2ccccc2C(=O)NC2CC2)c2ccccc2c1=O | i
O=C(NC1CCCC1)c1ccc2c(c1)-c1ccccc1C2 | i
COCCCNc1nc2c([S+](=O)([O-])c3cc(OC)ccc3OC)nnn2c2ccccc12 | 79µM*
CC(C)NC(=O)c1nc(Cc2c[nH]c3ccccc23)no1 | i
CCCCc1ccc(C(=O)Oc2ccc(C(C)=O)cc2)cc1 | i
COc1ccc(-c2cc3c(ccn3C)c(C(=O)NCCc3cnc[nH]3)n2)cn1 | 35µM*
COc1ccc(-c2nc(CN3CCN(C(=O)NCCc4ccccc4)CC3)c(C)o2)cc1 | i
Cc1ccc(Oc2c(CCC(=O)NC(C)C)c(C)nn2-c2ccccc2)cc1 | i
COc1ccccc1NC(=O)c1cc2c(N3CCSCC3)nc(C)cn2n1 | 28µM*
CC(=O)Nc1ccc(NC(=O)c2cnn(-c3ccccc3F)c2C)cc1C | i
COCc1nc2nccc(-c3ccc4c(c3)CC(C)O4)n2n1 (stereo not given) | 28µM*
CCCOc1cc(C)c(Cl)cc1S(=O)(=O)N1CCCCC1 | i
Cc1ccc(C)c(CSc2nc3ncccc3[nH]2)c1 | i
O=C(Cc1cnc[nH]1)N1Cc2ccccc2CC2(CCCN(CC3CCNCC3)C2)C1 (stereo not given) | i
COc1ccc(NC(=O)c2cnc3c(c2)N(C(=O)Cc2cccc(C(F)(F)F)c2)CCC3)cc1OC | i
Cc1ccc(CNC(=O)c2c(-c3ccc(F)cc3F)noc2C)o1 | i
CC(NC(=O)c1ccc(Cl)o1)c1ccc(C(F)(F)F)cc1 (stereo not given) | i
O=C(c1ccc(F)c(Cl)c1)N1CCC(n2cc(-c3nc(-c4ccccc4)no3)nn2)CC1 | i
N#Cc1ccc(C(=O)OCCOc2cccc(Cl)c2)cc1 | i
COc1ccc(OC)c([S+](=O)([O-])c2nnn3c2nc(NCCCOC(C)C)c2ccccc23)c1 | 89µM*
O=C(O)C(c1c[nH]c2cccc(Cl)c12)N1CCN(Cc2cccc(Cl)c2)CC1 (stereo not given) | i
CC(=O)N[C@@H]1CN(Cc2ccc(C)cn2)C[C@H]1CO | i
Cc1ccc(NC(=O)Cc2ccc3c(c2)CCCC3)cc1 | i
Cc1cccc(OCCc2noc(C3CCCCN3Cc3cccnc3)n2)c1 (stereo not given) | i
NC(=O)c1ccc(OCc2coc(-c3cccc(F)c3)n2)cc1 | i
SMILES | KDM5B inhibitor
COc1ccc(CCNC(=O)c2c(C)noc2-c2cc(OC)cc(OC)c2)cc1 | i
COc1ccc(NC(=O)c2ncoc2-c2ccc(C)o2)cc1Cl | i
CCCCCn1nc(C(=O)N(CC)Cc2nc3ccccc3c(=O)[nH]2)c2ccccc2c1=O | i
CC(C)C[C@H](CO)NC(=O)C[C@@H]1c2nc(NC(=O)c3c(F)cccc3F)sc2C[C@@H]2[C@](C)(CO)[C@H](O)CC[C@]21C | i
Fc1ccc(CNCCCn2ccnc2)cc1 | i
CCN(CC)C(=O)c1cccc(NC(=O)Cc2c[nH]c3ccccc23)c1 | i
CC(C)N1CC(C(=O)Nc2nc3c(s2)CCC3)CC1=O (stereo not given) | i
FC(F)(F)c1ccccc1/C=N/NC(=S)NCc1ccccc1 | i
O=C(NCC1CC1)c1nc2c(o1)CCN(Cc1ccc3[nH]ccc3c1)CC2 | i
COCCCn1c(C)cc(C(=O)N2CCCC(c3[nH]ccc3C(N)=O)C2)c1C (stereo not given) | 18µM*
Cc1nn2c(c1-c1ccnn1C(C)C)N(Cc1ccc(C(=O)O)s1)CCC2 | 25µM*
O=C(c1cc(-c2ccc(Cl)cc2Cl)c2nncn2n1)N1CCOCC1 | 79µM*
CCCCCCCCCCOc1ccc(C(=O)O)cc1 | i
O=C1NCCCCCN(C(=O)COc2ccccc2)[C@@H]2C[C@@H](C(=O)N3CCc4ccccc4C3)C[C@H]12 | i
COCCCNc1nc(-c2c(C)noc2C)cc2cc(CN(C)C)oc12 | i
Fc1ccc(CN2Cc3[nH]cnc3C[C@H]2c2nc(-c3ccc(F)c(Cl)c3)no2)cc1 | 35µM*
COCc1ccc2c(c1)c(OC(C)(C)C(=O)NCc1cnccn1)nn2Cc1cccc(OC)c1 | i
COc1cccc(CNc2cc(Cl)nc3ccnn23)c1 | i
Cc1ccc2c(c1)NC(SCC(=O)Nc1cccc(C(F)(F)F)c1)=NS2(=O)=O | i
Cc1ccc(Cl)cc1-n1nc(-c2c(C)nc3scc(CC(=O)N4CCOCC4)n3c2=O)cc1C | 28µM*
